This is a sample that favours compounds with a hit; in the whole collection about 0.59% have one here.
Rv3671c protease = Rv3671c (M. tuberculosis) protease inhibition. P9WHR9. inhibition, % at 5.96 µM. 0.048% of 320,000 active. AID 2606; in the data active = inhibition above about 38%;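 also: extracellular domain of Rv3671c used as enzyme; 0% = enzyme with DMSO and 100% = no enzyme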
DUSP3 inh = inhibitors of human VHR1 phosphatase (DUSP3). P51452. recombinant VHR phosphatase, pNPP absorbance. inhibition, % at 13.3 µM. 0.52% of 290,000 active. AID 1654; in the data active = inhibition above about 50%
Mtb hypoxia inh = reduces hypoxia-regulated biosensor signal in M. tuberculosis; M. tuberculosis hypoxia-regulated fluorescent reporter, fluorescence; fluorescence inhibition, % (test concentration not listed); 0.1% of 300,000 active; AID 1159583; in the data active = fluorescence inhibition mostly above about 23%, no sharp cut-off; inactive = mostly below about 17%
Mtb bLac sens = beta-lactam sensitization of Mtb H37Rv; M. tuberculosis H37Rv growth with meropenem, percent inhibition; inhibition, % at 25 µM; 0.27% of 330,000 active; AID 434955; call rule not given here;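 also: growth measured after seven days incubation then overnight dye step; 0% = bacteria only wells and 100% = bacteria with antibiotic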
UGM FP inh = inhibitors of M. tuberculosis UDP-galactopyranose mutase; P9WIQ1; purified UGM, fluorescence polarization probe displacement; inhibition, % at 10 µM; 0.06% of 320,000 active; AID 504406; in the data active = inhibition above about 10%, passing the limit was not always enough
Target sequence (P9WIQ1 whole entry, looked up): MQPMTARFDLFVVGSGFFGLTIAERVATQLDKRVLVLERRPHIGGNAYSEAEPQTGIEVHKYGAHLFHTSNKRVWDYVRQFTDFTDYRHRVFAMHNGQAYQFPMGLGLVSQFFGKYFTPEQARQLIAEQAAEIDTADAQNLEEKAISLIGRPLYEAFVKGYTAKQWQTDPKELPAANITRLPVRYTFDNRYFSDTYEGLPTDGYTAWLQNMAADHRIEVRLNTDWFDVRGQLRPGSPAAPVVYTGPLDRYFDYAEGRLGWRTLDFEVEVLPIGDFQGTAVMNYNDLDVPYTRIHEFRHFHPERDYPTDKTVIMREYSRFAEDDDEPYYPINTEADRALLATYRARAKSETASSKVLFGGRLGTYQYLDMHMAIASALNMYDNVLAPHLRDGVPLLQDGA
The depositor's hits bear a star; . = no result shown.

SMILES | Rv3671c protease | DUSP3 inh | Mtb hypoxia inh | Mtb bLac sens | UGM FP inh
Cc1cccc(Oc2ccc(Cl)cc2N)c1 | -2 | -1 | 8 | 6 | 0
CC1CCN(CC(O)CN2c3ccccc3Sc3ccccc32)CC1 (stereo unspecified) | -4 | 58* | 4 | -6 | 1
CCOc1ccc(N2CC(C(=O)NCCc3c[nH]c4ccc(OC)cc34)CC2=O)cc1 (stereo unspecified) | 8 | 6 | -15 | 1 | -1
Cn1c2ccccc2c(=O)c2ccc(NCCc3cccs3)cc21 | -13 | . | 38* | 91 | -3
Cc1cc(-c2nn(-c3ccccc3F)cc2CN2CCCC(CO)C2)c(C)s1 (stereo unspecified) | -3 | 13 | 7 | -13 | 3
c1ccc(SCCOCCN2CCc3ccccc3C2)cc1 | 1 | -2 | 5 | -3 | 2
CCCCc1cc(=O)oc2c(CN(CC)CC)c(O)c(Cl)cc12 | 2 | 52* | 9 | 0 | 2
O=C(NCc1ccccc1F)Nc1ccc([N+](=O)[O-])cc1 | 3 | 56* | -3 | 1 | -3
CN(C)S(=O)(=O)c1ccc(C(=O)OCC(=O)NC(=O)NC2CCCC2)cc1 | -5 | . | 31* | -11 | -1
CCC(=O)Nc1c2c(nn1-c1ccccc1C)CSC2 | 1 | 13 | 5 | 6 | 1
O=C(O)CCC(=O)N1N=C(c2ccc(Br)cc2)CC1c1ccc(Br)cc1 (stereo unspecified) | -5 | 56* | . | 6 | 4
CCOC(=O)N1CCC(NC(=O)c2cccn3c(=O)c4cc(Br)ccc4nc23)CC1 | -4 | 84* | 1 | 13 | -2
CCOc1cc(S(=O)(=O)NCc2ccccc2)ccc1Br | -1 | 9 | 6 | 78 | 0
Cc1ccc(S(=O)(=O)N2CCC(=O)N(CCOCc3cccc(Cl)c3)CC2)cc1 | -4 | 1 | 7 | -4 | 1
Brc1ccc(-n2cnc(-c3ccccc3)c2)cc1 | -6 | 57* | 9 | 53 | 1
COc1cccc(CN(C(=O)/C=C/c2ccc(Cl)cc2)C2CCS(=O)(=O)C2)c1 (stereo unspecified) | -1 | 51* | 16 | -4 | 0
Cc1ccc(S(=O)(=O)N2CCOCC2)cc1C(=O)OCC(=O)NC1CCCCC1 | . | . | -1 | . | .
CC(/C=C1\SC(=S)N(c2ccc(C(=O)O)cc2)C1=O)=C\c1ccccc1 | -41 | 53* | . | 6 | -3
CC(C)(C)c1ccc2c(c1)OC(C(=O)N/N=C/c1ccc([N+](=O)[O-])o1)CO2 (stereo unspecified) | -2 | 57* | . | 100 | 6
Cc1ccc(NC(=O)N2CCCc3ccccc32)cc1C | -9 | 53* | -2 | 14 | -1
CNC(=S)NNS(=O)(=O)c1ccc(OC)cc1OC | 4 | -11 | 7 | 1 | -3
C=CCN1N=C(c2ccc(Cl)s2)CSC1=O | -2 | 13 | 6 | 8 | 0
O=C(NCc1ccc(Cl)cc1)c1ccc2nc[nH]c2c1 | . | -4 | 5 | . | .
COc1ccc(-c2nc3ccccc3c(=O)o2)cc1OC | -4 | 7 | 11 | 75 | -1
Cc1ccc(C2NC(=O)c3c(sc(C)c3C)N2)c(O)c1 (stereo unspecified) | 0 | 51* | -1 | 12 | -1
SMILES | Rv3671c protease | DUSP3 inh | Mtb hypoxia inh | Mtb bLac sens | UGM FP inh
CC(=O)OCCn1c2nc(=O)[nH]c(=O)c-2nc2cc(C)c(C)cc21 | . | 9 | -56 | 8 | 108*
O=C(Nc1cccc(Cl)c1)NC1CC2CCC1C2 (stereo unspecified) | 0 | 14 | 32* | 100 | 2
COc1cccc2c1C(=O)c1c(O)c3c(c(O)c1C2=O)C[C@@](O)(C(C)=O)C[C@@H]3O[C@H]1C[C@H](N)[C@H](O)[C@H](C)O1 | . | 1 | . | . | .
Cc1ccc(Cl)cc1N1CCN(C(=O)c2ccc3c(c2)CCN3S(C)(=O)=O)CC1 | -16 | 57* | . | 10 | -2
Cc1[nH]c2ccc(C(=O)NCCN3CCCCCC3)cc2c1C | 5 | -13 | 3 | 4 | -4
CCc1ccc(N2CC(O)(c3cccs3)[N+]3=C2SCCC3)cc1 (stereo unspecified) | -4 | 10 | -8 | -10 | -1
CC(C)CC(C(=O)NC1CCCCC1)N(Cc1ccccc1)C(=O)c1snc(C(N)=O)c1N (stereo unspecified) | -9 | 58* | 1 | 2 | 1
COc1ccc(CCNC(=O)c2c(O)c3ccccc3[nH]c2=O)cc1 | -8 | 58* | 13 | 6 | -2
COc1ccc(-c2[nH]ncc2C=NNC(=O)c2ccc(Br)o2)cc1OC | . | . | 9 | . | .
Cc1nc(S(=O)(=O)c2ccc(Cl)cc2)c(N(C)C)o1 | -6 | 53* | -3 | -5 | -1
O=C(c1ccc(OC2CCN(CCc3ccccc3)CC2)cc1)N1CCCCC1CCCO (stereo unspecified) | 0 | 50* | 7 | -1 | -1
CN1[C@@H]2CC[C@H]1CC(OC(=O)[C@H](CO)c1ccccc1)C2 (stereo partly specified) | 0 | -2 | . | . | -2
CCCCC1=CC2=CC(=O)C(C)(OC(=O)CC)C(=O)C2=CN1c1ccccc1 (stereo unspecified) | -8 | 30 | 5 | -3 | 0

Bioassay records: PubChem, several laboratories
